PubChem BioAssay (EPA / NIEHS)
“And” between values parts separate entries of the source, which are not always exact repeats. Identical values can stand only once. Results filed as inconclusive are left out. The source holds several records for some structures; these can differ, active in one and inactive in another. The source made the active and inactive calls. Rule for the calls, unless noted: active = hit-call score of the fitted dose curve at least 0.9, where 1 is the maximum; inactive = score below 0.9.

Legend:
[1] = ATG_TCF_b_cat_CIS: Attagene CIS-FACTORIAL HepG2 Assay for human T-Cell-Factor with beta-catenin (TCF/b-cat) (AID 2282965); details: HepG2 TCF/beta-catenin cis-reporter transcription, actives raise or lower the signal
Outline: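 Endogenous TCF/LEF activity read as reporter transcript level via RT-PCR and capillary electrophoresis fluorescence in transfected HepG2, 24 h exposure; gain or loss of signal fitted against DMSO controls.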

[2] = ATG_TAL_CIS: Attagene CIS-FACTORIAL HepG2 Assay for human TAL Basal Promoter (AID 2282966); details: HepG2 Attagene cis-factorial TAL promoter reporter; actives raise or lower the signal;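 note: background control endpoint measuring basal TAL promoter reporter mRNA not a specific factor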
Outline: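 Transiently transfected HepG2 (cis-regulated reporter units), 24 h treatment, mRNA read by fluorescent CE after RT-PCR; bidirectional fit, DMSO baseline.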

[3] = ATG_TGFb_CIS: Attagene CIS-FACTORIAL HepG2 Assay for human Transforming Growth Factor (TGF) (AID 2282967); details: HepG2 Attagene CIS TGFb reporter, mRNA transcription; actives raise or lower the signal
Outline: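 HepG2 cells transiently transfected with cis-promoter-driven multiple reporter units measure endogenous TF activity; reporter mRNA quantified at 24 h by RT-PCR, FAM labeling, HpaI digestion and capillary electrophoresis. Bidirectional fit vs DMSO.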

[4] = ATG_VDRE_CIS: Attagene CIS-FACTORIAL HepG2 Assay for human Vitamin D Receptor Element (VDRE) (AID 2282968); details: HepG2 VDRE cis-reporter transcription, actives raise or lower the signal
Outline: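 Readout is VDRE-driven reporter mRNA reflecting endogenous factor activity in human HepG2 cells, sampled 24 h post-dose. Quantification used labelled RT-PCR products separated by capillary electrophoresis; bidirectional analysis relative to DMSO.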

[5] = molecular target: Estrogen receptor (Homo sapiens) (UniProt P03372); test: ATG_ERa_TRANS: Attagene TRANS-FACTORIAL HepG2 Assay for human Estrogen Receptor alpha (ERa) (AID 2282970; active = hit-call score of the fitted dose curve at least 0.9, where 1 is the maximum); details: HepG2 Attagene TRANS ERa GAL4 reporter, mRNA
Estrogen receptor (Homo sapiens), sequence (P03372 whole entry, looked up, the tested form may be a part): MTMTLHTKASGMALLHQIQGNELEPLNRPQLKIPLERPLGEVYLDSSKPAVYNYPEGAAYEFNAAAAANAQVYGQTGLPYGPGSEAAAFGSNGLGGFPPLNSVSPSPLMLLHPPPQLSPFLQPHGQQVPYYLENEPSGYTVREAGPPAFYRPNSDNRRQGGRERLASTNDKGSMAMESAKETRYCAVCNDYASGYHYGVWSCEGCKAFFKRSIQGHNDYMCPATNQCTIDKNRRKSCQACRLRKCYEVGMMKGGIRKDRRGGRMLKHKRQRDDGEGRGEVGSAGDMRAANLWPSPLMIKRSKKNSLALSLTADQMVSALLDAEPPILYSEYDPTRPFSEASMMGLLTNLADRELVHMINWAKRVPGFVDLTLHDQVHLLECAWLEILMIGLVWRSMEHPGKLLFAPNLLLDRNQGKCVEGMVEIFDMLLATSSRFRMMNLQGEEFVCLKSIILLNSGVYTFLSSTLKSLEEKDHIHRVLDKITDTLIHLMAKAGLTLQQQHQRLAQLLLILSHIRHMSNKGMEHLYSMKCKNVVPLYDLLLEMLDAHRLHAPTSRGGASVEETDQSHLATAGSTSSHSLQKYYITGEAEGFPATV
Outline: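 One of 30 multiplexed endpoints from a HepG2 TRANS system, this one reports ERa-Gal4-driven reporter mRNA. Transcripts were quantified 24 hours post-dosing by fluorescent RT-PCR and capillary electrophoresis, with activity scored as induction over DMSO.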

[6] = molecular target: X-box-binding protein 1 (Homo sapiens) (UniProt P17861); test: ATG_Xbp1_CIS: Attagene CIS-FACTORIAL HepG2 Assay for human X-box Binding Protein 1 (XBP1) (AID 2282972); details: HepG2 XBP1 cis-element reporter, Attagene multiplex; actives raise or lower the signal
X-box-binding protein 1 (Homo sapiens), sequence (P17861 whole entry, looked up): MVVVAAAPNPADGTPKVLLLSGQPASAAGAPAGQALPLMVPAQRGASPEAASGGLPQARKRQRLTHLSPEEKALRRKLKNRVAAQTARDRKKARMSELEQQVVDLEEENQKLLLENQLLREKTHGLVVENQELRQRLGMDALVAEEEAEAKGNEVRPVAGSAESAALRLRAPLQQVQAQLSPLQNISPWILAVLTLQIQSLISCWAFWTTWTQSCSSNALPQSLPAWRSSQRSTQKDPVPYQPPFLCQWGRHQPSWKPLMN
Outline: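 Multiplexed cis-reporter readout in transfected HepG2 liver cells. Exposure lasted 24 hours. Activity in either direction was fitted against DMSO as negative control and baseline.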

[7] = ATG_M_19_TRANS: Attagene TRANS-FACTORIAL HepG2 Assay for M19 Transcription Factor (Internal Marker) (AID 2282974; active = hit-call score of the fitted dose curve at least 0.9, where 1 is the maximum); details: HepG2 Attagene TRANS-FACTORIAL M19 internal marker reporter
Outline: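 Gain-of-signal in reporter mRNA, relative to DMSO, was scored from capillary electrophoresis fluorescence. HepG2 cells carried transiently transfected multiple reporter transcription units and were incubated with test chemicals for 24 h.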

[8] = ATG_GAL4_TRANS: Attagene TRANS-FACTORIAL HepG2 Assay for GAL4 (Internal Marker) (AID 2282976; active = hit-call score of the fitted dose curve at least 0.9, where 1 is the maximum); details: HepG2 Attagene TRANS GAL4 internal marker reporter
Outline: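 HepG2 cells transiently transfected with multiplexed GAL4-UAS reporter constructs were dosed for 24 h. Reporter mRNA was measured by RT-PCR, 6-FAM primer extension, HpaI digestion and capillary electrophoresis, and gain of signal was fitted relative to DMSO.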

[9] = molecular target: Steroid hormone receptor ERR1 (Homo sapiens) (UniProt P11474); test: ATG_ERRa_TRANS: Attagene TRANS-FACTORIAL HepG2 Assay for human Estrogen-Related Receptor alpha (ERRa) (AID 2282971; active = hit-call score of the fitted dose curve at least 0.9, where 1 is the maximum); details: HepG2 Attagene TRANS reporter, ERRa transactivation
Steroid hormone receptor ERR1 (Homo sapiens), sequence (P11474 whole entry, looked up, the tested form may be a part): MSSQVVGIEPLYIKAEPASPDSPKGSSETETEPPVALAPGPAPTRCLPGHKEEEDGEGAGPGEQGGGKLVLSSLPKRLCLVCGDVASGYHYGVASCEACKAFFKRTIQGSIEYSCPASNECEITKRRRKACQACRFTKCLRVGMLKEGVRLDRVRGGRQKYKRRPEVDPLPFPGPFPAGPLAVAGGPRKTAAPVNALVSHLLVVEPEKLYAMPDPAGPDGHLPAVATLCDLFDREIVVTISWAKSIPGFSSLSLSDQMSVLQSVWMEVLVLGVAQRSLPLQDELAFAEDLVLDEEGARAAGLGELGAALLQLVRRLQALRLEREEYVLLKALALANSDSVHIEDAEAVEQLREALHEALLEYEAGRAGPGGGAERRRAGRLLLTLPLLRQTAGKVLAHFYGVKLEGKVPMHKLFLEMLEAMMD
Outline: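 HepG2 cells transiently transfected with multiplexed GAL4-UAS reporter units reading chimeric ERRa-Gal4 activity; 24 h compound exposure. Reporter mRNA measured by RT-PCR, 6-FAM labelling, HpaI digest and capillary electrophoresis; gain of signal fitted versus DMSO baseline.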

[10] = molecular target: Estrogen-related receptor gamma (Homo sapiens) (UniProt P62508); test: ATG_ERRg_TRANS: Attagene TRANS-FACTORIAL HepG2 Assay for human Estrogen-Related Receptor gamma (ERRg) (AID 2282977; active = hit-call score of the fitted dose curve at least 0.9, where 1 is the maximum;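 note: hits increase reporter signal over DMSO so potencies reflect activators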); details: HepG2 Attagene TRANS reporter, ERRg transactivation
Estrogen-related receptor gamma (Homo sapiens), sequence (P62508 whole entry, looked up, the tested form may be a part): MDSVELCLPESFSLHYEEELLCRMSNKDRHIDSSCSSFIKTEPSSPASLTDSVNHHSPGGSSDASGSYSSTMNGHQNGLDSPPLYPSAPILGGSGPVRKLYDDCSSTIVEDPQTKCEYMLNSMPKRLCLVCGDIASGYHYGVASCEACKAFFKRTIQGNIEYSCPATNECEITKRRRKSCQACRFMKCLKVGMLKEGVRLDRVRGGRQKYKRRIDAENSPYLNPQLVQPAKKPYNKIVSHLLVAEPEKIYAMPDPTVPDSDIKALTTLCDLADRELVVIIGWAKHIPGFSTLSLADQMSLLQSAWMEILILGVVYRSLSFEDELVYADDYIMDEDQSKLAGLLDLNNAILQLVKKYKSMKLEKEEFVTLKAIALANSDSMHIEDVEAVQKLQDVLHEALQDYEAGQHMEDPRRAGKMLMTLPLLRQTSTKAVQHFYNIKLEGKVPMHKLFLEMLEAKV
Outline: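 Induction of reporter transcripts through a chimeric NR-Gal4 protein is quantified in transfected human HepG2 liver cells after 24 h chemical exposure, using RT-PCR with capillary electrophoresis detection and DMSO as baseline.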

Row | Compound | outcome [1] | outcome [2] | outcome [3] | outcome [4] | outcome [5] | outcome [6] | outcome [7] | outcome [8] | AC50 [1] | AC50 [4] | AC50 [5] | outcome [9] | outcome [10] | AC50 [3]
1 | OC(CCl)CCl | inactive | inactive | inactive | inactive | inactive | inactive | inactive | inactive | – | – | – | – | – | –
2 | COCc1nnc(-c2ccc[n+]([O-])c2)n1-c1c(Cl)c(Cl)cc2[nH]c(=O)c(=O)[nH]c12 | inactive | inactive | inactive | inactive | inactive | inactive | – | inactive | – | – | – | – | – | –
3 | C=CCc1cc(S(=O)(=O)c2ccc(O)c(CC=C)c2)ccc1O | – | inactive | inactive | – | – | inactive | inactive | inactive | 43.7 µM (active) | 9.12 µM (active) | 2.06 µM (active) | – | – | –
4 | O=S(=O)(O)CCC(F)(F)C(F)(F)C(F)(F)C(F)(F)C(F)(F)C(F)(F)F | inactive | inactive | inactive | inactive | inactive | inactive | inactive | inactive | – | – | – | inactive | inactive | –
5 | Cc1cccc(O)c1C | inactive | inactive | inactive | inactive | – | inactive | inactive | inactive | – | – | 38.5 µM (active) and 46 µM (active) | inactive | inactive | –
6 | Cc1nc(-c2ccccn2)ncc1C(=O)Nn1cc(C)c2cc(F)ccc21 | inactive | inactive | inactive | inactive | – | inactive | inactive | inactive | – | – | – | inactive | inactive | –
7 | CCCCCCCCCCCCCCCCOS(=O)(=O)O | – | inactive | – | inactive | inactive | inactive | inactive | – | 25.7 µM (active) | – | – | inactive | – | 11.5 µM (active)
8 | OC(Cn1cncn1)(Cn1cncn1)c1ccc(F)cc1F | inactive | inactive | inactive | inactive | inactive | inactive | inactive | – | – | – | – | – | inactive | –
9 | FC(F)C(F)(F)COCC1CO1 (stereo not drawn) | inactive | inactive | inactive | inactive | – | inactive | inactive | – | – | – | 82 µM (active) and 39.8 µM (active) | inactive | inactive | –
10 | FC(F)=C(F)C(F)(F)C(F)(F)C(F)(F)C(F)(F)C(F)(F)C(F)(F)F | inactive | – | inactive | inactive | inactive | inactive | inactive | inactive | 234 µM (active) | – | 12.9 µM (active) | inactive | inactive | –
11 | CC(C)CCCCCCOC(=O)C1CCCCC1C(=O)OCCCCCCC(C)C (stereo not drawn) | inactive | inactive | inactive | inactive | – | inactive | inactive | – | – | – | – | – | – | –
12 | Cn1c(=O)c2[nH]cnc2n(C)c1=O | – | inactive | inactive | – | inactive | inactive | inactive | – | 100 µM (active) | – | – | – | – | –
13 | CCCCCOC(C)=O | inactive | inactive | inactive | inactive | – | inactive | inactive | – | – | – | – | – | – | –
14 | CCCCCCCCCC | inactive | – | inactive | inactive | inactive | inactive | inactive | – | – | – | – | – | – | –
15 | CC(=O)c1ccccc1 | inactive | inactive | inactive | – | inactive | inactive | inactive | inactive | – | – | – | – | – | –
16 | CNC(C)=O | inactive | – | inactive | inactive | inactive | inactive | – | – | – | – | – | – | – | –
17 | C[C@@H](Oc1ccc(CNC(=O)c2cccnc2Oc2ccc3c(c2)OCO3)c(F)c1)C(=O)O | inactive | – | inactive | inactive | inactive | inactive | – | inactive | – | – | – | inactive | inactive | –
18 | C[C@]12C=CC(=O)C=C1CC[C@H]1[C@@H]3C[C@@H](O)[C@](O)(C(=O)CO)[C@@]3(C)C[C@H](O)[C@@]12F | inactive | – | inactive | inactive | – | inactive | – | – | – | – | 37.2 µM (active) | – | – | –
19 | CC[C@H](C)C(=O)O[C@H]1C[C@H](O)C=C2C=C[C@H](C)[C@H](CC[C@@H](O)C[C@@H](O)CC(=O)O)[C@H]21 | inactive | inactive | inactive | inactive | – | inactive | – | inactive | – | – | – | – | – | –
